9 molecules from PubChem BioAssay (NCI) can be followed below.

The panel holds about 83,000 compounds, 20% with a hit somewhere; the sample as a whole holds those more often.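 Compound tested at a single concentration for 48 hours in 96-well plates; a percent growth value below 10 was scored as active.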 A number with no mark means an inactive call. The source made the active and inactive calls.

Some test systems named below: NCI-H23 lung; NCI-H226 lung; NCI-H322M lung; HOP-62 NSCLC; NCI-H460 lung; NCI-H522 lung; A549/ATCC NSCLC; 786-0 renal; COLO 205 colon; DU-145 prostate; K-562 leukemia; MDA-MB-231 breast; RXF 393 renal; SF-268 CNS; SF-295 CNS; SF-539 CNS; UACC-257 melanoma; M14 melanoma.
Experiment in all cases: NCI-60 one-dose screen, 48 h (100 = growth as untreated, 0 = no growth, -100 = all killed)
What all share (settings): 10 µM unless noted

With `CC(C)(C)c1ccc(C(=O)Nc2nc3ccc(O)cc3s2)cc1`, the growth with NCI-H23 lung was 54.8%; in the test with NCI-H226 lung it was 53.5%; in the test with NCI-H322M lung, 54.8%; with HOP-62 NSCLC, 82.9%; in the test on NCI-H460 lung, 19.1%; with NCI-H522 lung, 52.6%. Besides, the growth in the test with A549/ATCC NSCLC was 38.4%; in the test on 786-0 renal, 2.03% (active); in the test with COLO 205 colon, 8.14% (active); in the test with DU-145 prostate, 48.2%; in the test on K-562 leukemia it was 8.79% (active); in the test on MDA-MB-231 breast it was 69.5%. The growth with RXF 393 renal was 46.3%; with SF-268 CNS, 55.9%; with SF-295 CNS it was 3.43% (active); with SF-539 CNS it was 38.1%; with UACC-257 melanoma, 31.8%; in the test on M14 melanoma, 14.3%.
Consider `CNc1ncc2cc(-c3ccc(-c4ncccc4F)cc3Cl)c(=O)n(CC3OCC(N)CO3)c2n1` (stereo not given), for which the growth is 78.4% with NCI-H23 lung; 64.3% with NCI-H226 lung; 79.5% in the test with NCI-H322M lung; 47.1% in the test with HOP-62 NSCLC; 102% in the test on NCI-H460 lung; 75.7% in the test with NCI-H522 lung. The growth was 57.1% in the test on A549/ATCC NSCLC; 56.9% in the test on 786-0 renal; 46.4% in the test on COLO 205 colon; 63.3% in the test with DU-145 prostate; 78.8% with K-562 leukemia; 10.8% with MDA-MB-231 breast. The growth in the test on RXF 393 renal is -9.68% (active); with SF-268 CNS, 24.8%; with SF-295 CNS it was 74.3%; in the test on SF-539 CNS, 67.4%; with UACC-257 melanoma, 93%.
`CCO/C=N/C1=C(C#N)C(c2ccc(OC)cc2)c2sc3c(CC)cccc3c2O1` (stereo not given): the growth in the test with NCI-H23 lung was 32.2%; in the test with NCI-H226 lung it was 61.8%; in the test on NCI-H322M lung, 42.2%; with HOP-62 NSCLC, 54.8%; with NCI-H460 lung it was 9.18% (active); in the test with NCI-H522 lung it was 18.6%. The growth with A549/ATCC NSCLC is 47.1%; in the test with 786-0 renal it was 48.7%; in the test with COLO 205 colon, 34.4%; in the test on DU-145 prostate, 17.6%; with K-562 leukemia, 14.5%; in the test with MDA-MB-231 breast, 31.7%. Moreover, the growth in the test on RXF 393 renal is -21% (active); in the test on SF-268 CNS it was 61.5%; with SF-295 CNS, 3.52% (active); in the test on SF-539 CNS, 4.01% (active); in the test with UACC-257 melanoma, 73.8%; in the test with M14 melanoma, 16.1%.
Turning to `Nc1nc(N)c2c(n1)NC(c1ccc(C(F)(F)F)cc1)CC(c1ccc(Nc3nc(NCCO)nc(N4CCOCC4)n3)cc1)=N2` (stereo not given), the growth with NCI-H23 lung is 72.8%; with NCI-H226 lung it was 70.2%; in the test on NCI-H322M lung, 95.6%; with HOP-62 NSCLC it was 47.1%; in the test with NCI-H460 lung, 48.3%; in the test with NCI-H522 lung, 52.5%. Further, the growth with A549/ATCC NSCLC was 74.4%; in the test with 786-0 renal, 62.7%; with COLO 205 colon, 71.1%; with DU-145 prostate it was 79.2%; in the test with K-562 leukemia it was 17.9%; in the test on MDA-MB-231 breast, 80.8%. For the same molecule, the growth is 67.9% with RXF 393 renal; 63.6% with SF-268 CNS; 73.2% with SF-295 CNS; 75.3% with SF-539 CNS; 80.2% in the test with UACC-257 melanoma; 71.7% in the test on M14 melanoma.
As to `O=C(Cn1cc[n+](CC(=O)c2ccc(-c3ccccc3)cc2)c1)Nc1cccc2cccnc12`, the growth with NCI-H23 lung was 76.8%; with NCI-H226 lung it was 83.7%; with NCI-H322M lung it was 95.7%; in the test with HOP-62 NSCLC it was 88.4%; with NCI-H460 lung it was 87.8%; with NCI-H522 lung it was 42.3%. In addition, the growth is 88.1% with A549/ATCC NSCLC; 95.8% in the test on 786-0 renal; 74.2% in the test with COLO 205 colon; 86.4% with DU-145 prostate; 50.5% in the test with K-562 leukemia; 73.1% with MDA-MB-231 breast. Further, the growth in the test with RXF 393 renal is 98.3%; with SF-268 CNS it was 65.5%; in the test with SF-295 CNS, 102%; in the test with SF-539 CNS it was 79.1%; in the test with UACC-257 melanoma, 34.4%.
As for `NC(N)=Nc1ccc(Nc2cccc(Oc3ccc(Cl)c(C(F)(F)F)c3)c2)cn1`, the growth with NCI-H23 lung is 32%; in the test on NCI-H226 lung, 36.5%; in the test with NCI-H322M lung it was 52.9%; with HOP-62 NSCLC, 17.4%; in the test on NCI-H460 lung, -71.3% (active); in the test with NCI-H522 lung, 18%. Moreover, the growth was 19.9% in the test with A549/ATCC NSCLC; 54.3% with 786-0 renal; -48.7% (active) in the test with COLO 205 colon; 38.3% in the test on DU-145 prostate; -48.8% (active) with K-562 leukemia; 47.5% with MDA-MB-231 breast. Also, the growth was 56.6% with RXF 393 renal; 53.6% with SF-268 CNS; 23.8% in the test with SF-295 CNS; 78.5% in the test on SF-539 CNS; 31.9% with UACC-257 melanoma; 41.2% with M14 melanoma.
As to `NC(N)=Nc1ccc(Oc2cccc(Oc3ccc(Cl)c(C(F)(F)F)c3)c2)cn1`, the growth is -83.5% (active) in the test with NCI-H23 lung; -73.4% (active) in the test with NCI-H226 lung; -6.46% (active) with NCI-H322M lung; -56% (active) in the test on HOP-62 NSCLC; -78.8% (active) in the test on NCI-H460 lung; -67.9% (active) with NCI-H522 lung. In addition, the growth in the test on A549/ATCC NSCLC is -67.1% (active); in the test on 786-0 renal, -82% (active); in the test with COLO 205 colon, -68.2% (active); in the test on DU-145 prostate, -91.9% (active); with K-562 leukemia it was -54.7% (active); in the test with MDA-MB-231 breast it was -82.9% (active). Further, the growth was 7.96% (active) in the test on RXF 393 renal; 64.9% in the test with SF-268 CNS; -93.5% (active) in the test on SF-295 CNS; -79.7% (active) in the test with SF-539 CNS; -56% (active) with UACC-257 melanoma; -84.3% (active) in the test with M14 melanoma.
For `Nc1nc(N)c2c(n1)NC(c1ccc(Cl)cc1)CC(c1ccc(Nc3nc(NCCO)nc(N4CCOCC4)n3)cc1)=N2` (stereo not given), the growth is 85.2% in the test with NCI-H23 lung; 82% with NCI-H226 lung; 95.5% in the test on NCI-H322M lung; 80.2% in the test with HOP-62 NSCLC; 79.8% in the test on NCI-H460 lung; 65.8% in the test on NCI-H522 lung. For the same molecule, the growth with A549/ATCC NSCLC is 86.3%; in the test on 786-0 renal, 67.8%; with COLO 205 colon, 72.6%; in the test with DU-145 prostate, 86.1%; in the test with K-562 leukemia it was 31.1%; with MDA-MB-231 breast it was 80.5%. In addition, the growth in the test with RXF 393 renal is 61.2%; in the test with SF-268 CNS it was 61.8%; with SF-295 CNS it was 76.2%; with SF-539 CNS it was 78.4%; with UACC-257 melanoma, 84.6%; with M14 melanoma it was 88.1%.
For `C#CCOC(=O)[C@@H]1CCCN1CC#C`, the growth in the test on NCI-H23 lung was 96.7%; with NCI-H226 lung it was 81.2%; with NCI-H322M lung it was 106%; with HOP-62 NSCLC, 101%; in the test with NCI-H460 lung, 87.8%; in the test with NCI-H522 lung, 96.6%. The growth was 80.3% with A549/ATCC NSCLC; 87.8% in the test on 786-0 renal; 88% in the test on COLO 205 colon; 92% in the test on DU-145 prostate; 76.8% in the test with K-562 leukemia; 84.6% in the test on MDA-MB-231 breast. The growth with RXF 393 renal was 81.7%; in the test on SF-268 CNS it was 76.9%; in the test on SF-295 CNS, 102%; in the test on SF-539 CNS, 90.2%; in the test on UACC-257 melanoma it was 97.3%; in the test with M14 melanoma it was 98.4%.
